CtBP-E1A inh: blocks the CtBP interaction with E1A; AlphaScreen GST-E1A/His-CtBP binding, 1536-well; hits give low values; activity change, % (test concentration not listed); 340,000 tested, 0.49% active; AID 651724; in the data active = activity change below about -65%; inconclusive = mostly about -30% to -63%; also: % is scaled to controls: 0 for no effect and ±100 for the full control effect
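Protein mix (5X: 125 nM each GST-E1A, His-CtBP) was incubated with pinned compound 2 h at 37 deg C in dark, in 50 mM Tris pH 8.0 buffer with 300 mM NaCl. Glutathione donor and nickel acceptor beads followed; AlphaScreen signal read after 1 h.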
Six1-Eya2 blk: blocks human Six1 binding to Eya2; AID 651725; activity change, % (test concentration not listed); 360,000 tested, 0.56% active; Q15475+O00167; AlphaScreen GST-Six1/His-Eya2 binding, biochemical; hits give low values; in the data active = activity change below about -65%; inconclusive = mostly about -30% to -63%; also: % is scaled to controls: 0 for no effect and ±100 for the full control effect
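Six1/Eya2 binding was read as AlphaScreen signal after compounds were pinned into GST-Six1 plus His-tagged Eya2 (5X stock 250/500 nM) in pH 8.0 Tris/NaCl/TCEP buffer, beads added, then incubated 1 h, 37 C, dark.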
RORgamma inh: ROR gamma (mouse) transcription inhibition; P51450; Drosophila S2 Gal4-RORgamma UAS-luciferase reporter, 20 h; Potency, µM (series often up to 53.6 µM), inactives show top-dose activity change, negative = inhibition, hits mostly inhibitors; 310,000 tested, 5.4% active; also: potency is read from the fitted curve at half-maximal effect; % is scaled to controls: 0 for no effect and ±100 for the full control effect; nearly all actives have a fitted effect of over 60% in size
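Stable Schneider cell line, Gal4 DNA-binding domain fused to ROR gamma, UAS-luciferase. Cmpd 1 hr RT → CuSO4 700 uM final → 20 hr RT → luciferase reagent 10 min → luminescence.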
p53 reactivator: restores transcriptional activity of mutant p53. H1299 p53-A138V BP100-luciferase reporter, luminescence, 24 h. Potency, µM (doses to about 92.2 µM), for inactives: top-dose activity change, positive = activation, actives largely listed as activators. 320,000 tested, 0.063% active. AID 504706; also: potency is read from the fitted curve at half-maximal effect; % of control where 0% means no effect; nearly all actives have a fitted effect of over 45% in size
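H1299 (p53-null), stable ts p53-A138V + BP100-Luc; 1000 cells/well, Opti-MEM/10% FBS; cpd 4 pt, 1:5; 24 h, 37 deg C, 5% CO2; detection reagent 10 min RT; luminescence.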
Gal4-VP16 FLuc: Gal4-VP16 reporter inhibition counter-screen; AID 2546; Potency, µM (titrated, usually from 53.6 µM), inactives show at the top dose activity, negative = inhibition, usual class: inhibitors; 310,000 tested, 3.5% active; Drosophila S2 Gal4-VP16 UAS-luciferase, luminescence, 20 h;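 also: Gal4-VP16 expression switched on by copper sulfate through the metallothionein promoter; potency is read from the fitted curve at half-maximal effect; % is scaled to controls: 0 for no effect and ±100 for the full control effect; nearly all actives have a fitted effect of over 50% in size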
Active calls of the source: *; u = inconclusive; x = not tested or not shown. Shown are actives, neighbours in structure and some others; about 5.4% of the full set was active somewhere. Unless noted, calls follow the shape of the dose curve; as a rule, active = well fitted curve in the direction sought with a large enough effect; inconclusive = small, poorly fitted or top-dose-only effect, or another doubt; inactive = no such curve, though single readings can be large; an effect the other way counts as inactive or inconclusive.

SMILES	CtBP-E1A inh	Six1-Eya2 blk	RORgamma inh	p53 reactivator	Gal4-VP16 FLuc
O=C(Nc1nccs1)c1cn(-c2ccccc2)nc1-c1ccccc1	3	-1	7.1µM*	0%	u
Cc1ccc(NC(=O)c2ccccc2)cc1OC(=O)c1ccccc1	-16	2	8%	17%	7%
O=C(Nc1ccc(NC(=S)NC(=O)c2cccs2)cc1)c1ccccc1	-4	-5	7.9µM*	1%	16µM*
S=C(NC1CCCC1)N1CCN(c2cccc(Cl)c2)CC1	-4	-1	11µM*	-2%	-25%
NC1=NC(S)C2N=CN=C2N1 (configuration not stated)	x	x	-24%	x	30%
CC(C)c1nnc(NC(=O)CCS(=O)(=O)c2nc(-c3cccs3)cc(C(F)(F)F)n2)s1	-19	7	1.8µM*	-39%	1.6µM*
Cc1ccc(NC(=O)c2ccc(NCCN)c([N+](=O)[O-])c2)cc1	-16	-24	6.3µM*	20%	-28%
CC(O)CSc1nc2c(c(=O)[nH]c(=O)n2C)n1Cc1ccccc1Cl (configuration not stated)	8	6	19%	-8%	13%
CCOc1ccc(C(=O)N/N=C(/C)C2C(=O)c3ccccc3C2=O)cc1	5	-2	1.1µM*	20%	2.8µM*
O=C(NCCc1nc2ccccc2[nH]1)c1cc([N+](=O)[O-])cc([N+](=O)[O-])c1	-1	4	u	2%	-17%
CCn1cc(C(=O)O)c(=O)c2cc(F)c(N3CCN(C(=S)NC(=O)c4ccc(F)c(F)c4)CC3)cc21	x	3	u	-1%	u
COc1ccc(C(=O)O/N=C(\N)c2ccccc2)c(OC)c1	x	-2	4.5µM*	x	8.9µM*
Cc1nc(NC(=S)NC(=O)c2ccccc2)sc1C	-23	1	1.3µM*	17%	u
COc1ccc2[nH]cc(CCNC(=S)NCCc3ccccc3)c2c1	-24	-30	11µM*	-2%	-23%
CCc1nnc(NC(=O)c2cccc(S(=O)(=O)N(C)c3ccccc3)c2)s1	-9	4	-15%	-2%	5%
Cc1nn(Cc2ccc(F)cc2)c2sc(C(=O)Nc3nccs3)cc12	5	1	11µM*	5%	u
Cc1ccc(N=Nc2ccc(O)c3ncccc23)cc1	-23	u	0.056µM*	13%	x
CCN1CCN(C(=S)NC(=O)/C=C/c2cccs2)CC1	x	1	3.2µM*	-2%	u
CC(C)(C)c1ccc(OCC(=O)Nc2ccncc2)cc1	2	-12	u	-13%	-8%
O=C1CN(C(=O)c2ccccc2F)C(c2ccc(F)cc2)c2cc(Br)ccc2N1 (configuration not stated)	-1	8	50%	-4%	12%
Cc1ccc(Nc2nc(-c3c(C)nc4ncccn34)cs2)cc1	-90*	-75*	u	-4%	-6%
O=c1cc(-c2ccccc2)oc2ccc(Cl)cc12	8	10	x	x	x
COc1ccccc1NC(=S)NCc1ccc2c(c1)OCO2	2	-1	18µM*	1%	u
O=c1cnc2cnc(Nc3ccccc3)nc2n1Cc1cccs1	x	x	-7%	x	u
CC(=O)OC1C(N2CCCCC2)c2c(ccc(/C=C/C(=O)N3CCCCC3)c2O)OC1(C)C (configuration not stated)	2	8	u	3%	1.3µM*
COc1ccccc1NS(=O)(=O)c1ccc(C)c(C(=O)NCC2(N(C)C)CCCCC2)c1	-23	-2	x	-4%	x
C=CCSc1ncc(C(=O)OCC)c(N)n1	9	3	12%	14%	0%
CCCCCCc1cc2cc(S(=O)(=O)c3ccc(Cl)cc3)c(=O)oc2cc1O	16	20	u	-2%	20µM*
CCCSc1cc(NCCOC(=O)CCC)c([N+](=O)[O-])c2nonc12	-2	-23	u	-38%	u

Compound activity from PubChem.
